# Laboratory results: ChEMBL document CHEMBL3988442, “University of Dundee, Small-Polar-MMV Screening Library” (2021)
# Key:
# [1] = target: T1, Aspartate--tRNA(Asp/Asn) ligase (Mycobacterium tuberculosis (strain ATCC 25618 / H37Rv)) (UniProt P9WFW3); assay: Assay for Asp RNA synthetase-1 from Mycobacterium tuberculosis; assay type: functional; set-up: scale not given: direction of the effect not stated beside the values; details: 30 µM; note: in the data most compounds retested in dose-response had high values
# T1 sequence (whole entry): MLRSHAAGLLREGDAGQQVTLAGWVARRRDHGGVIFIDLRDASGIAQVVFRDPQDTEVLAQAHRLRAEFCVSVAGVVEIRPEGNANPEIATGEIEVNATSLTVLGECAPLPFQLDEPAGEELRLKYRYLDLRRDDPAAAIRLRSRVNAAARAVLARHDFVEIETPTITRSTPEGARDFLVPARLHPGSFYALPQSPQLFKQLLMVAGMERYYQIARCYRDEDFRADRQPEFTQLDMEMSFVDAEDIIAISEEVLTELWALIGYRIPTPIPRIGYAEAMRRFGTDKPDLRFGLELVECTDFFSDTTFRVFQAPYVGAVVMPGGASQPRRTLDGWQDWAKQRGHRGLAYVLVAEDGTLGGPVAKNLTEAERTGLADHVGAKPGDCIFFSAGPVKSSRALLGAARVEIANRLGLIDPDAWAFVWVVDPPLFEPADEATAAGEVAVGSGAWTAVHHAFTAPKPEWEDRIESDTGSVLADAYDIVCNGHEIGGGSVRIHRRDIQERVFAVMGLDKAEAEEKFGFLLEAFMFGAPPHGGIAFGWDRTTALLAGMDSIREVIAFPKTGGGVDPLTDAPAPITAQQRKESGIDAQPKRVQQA
# [2] = target: Shiga toxin 2 (Escherichia coli O157:H7) (UniProt P09385+P09386); assay: E. coli 0.157:H7 Shiga Toxin SOP - stx2 screening assay; assay type: functional; set-up: scale not given: direction of the effect not stated beside the values; details: 30 µM
SMILES,Percent Effect [1],Percent Effect [2]
CCCc1n[nH]c(C2CN(C(=O)CCCn3cccn3)CCO2)n1 (stereo not given),-0.947%,-21.7%
CS(=O)(=O)N1CCC[C@]2(C[C@@H](Oc3ncccc3F)CO2)C1,7.67%,-11.6%
NC(=O)C1CN(C(=O)Nc2cc(Cl)cc(Cl)c2)CCO1 (stereo not given),1.82%,8.74%
Cc1noc(C(C)C)c1C(=O)NCc1cc(F)cc(F)c1,-4.07%,14.2%
Cc1cnn(CC2CN(CCS(=O)(=O)c3ccccc3)CCO2)c1 (stereo not given),-0.24%,0.99%
COC[C@@]12CCO[C@@H]1CCN(C(=O)Cc1ccccc1F)C2,-2.8%,-1.69%
O=C(c1ccc(C(F)(F)F)nc1)N1CCCC(n2cncn2)C1 (stereo not given),-4.88%,-8.71%
CNc1nc2c(s1)C(c1c(Cl)cccc1Cl)CC(=O)N2 (stereo not given),50.9%,5.63%
CCOC(=O)N1CCC(C(=O)c2cc(F)ccc2F)CC1,1.26%,36.2%
Cn1cc(N2CCC3(CCN(S(=O)(=O)C4CC4)C3)C2=O)cn1 (stereo not given),-3.64%,-21.1%
CC(C)COC(C)C(=O)N1CCN(S(C)(=O)=O)CC1 (stereo not given),-6.93%,-2.13%
Cc1nc([C@@H]2C[C@@H]3CCN(C(=O)c4occc4C)C[C@H]3O2)no1,10.9%,-14.5%
Cc1nnc(C(C)N2CCN(Cc3ccc4c(c3)OCO4)CC2)o1 (stereo not given),-0.657%,17.8%
COc1cccc(NC(=O)N(CCO)Cc2ccsc2)c1,-1.36%,-14.3%
O=C(c1ccc(Cl)o1)N1CCCN(Cc2cscn2)CC1,-7.87%,6.75%
O=C(CC1CC1)N1C[C@@H]2CCN(c3cnccn3)C[C@@H]2C1,-5.94%,-0.992%
CCN(CC1CCCO1)C(=O)Nc1ccc(F)cc1OC (stereo not given),-2.28%,-7.53%
COc1ncccc1C(=O)NCC1Cc2ccccc2O1 (stereo not given),6.18%,5.65%
COc1ccc(CCNC(=O)C2CCC(Cn3cnnn3)CC2)cc1 (stereo not given),-2.03%,-4.05%
CC(C)c1cnc(CNc2c(F)cccc2-n2cccn2)o1,-0.919%,9.22%
CN(C)C(=O)[C@@H]1C[C@@H]2CCN(Cc3nccs3)C[C@@H]2O1,1.05%,2.36%
CS(=O)(=O)N1CCC(O)(Cn2c(C3CC3)nc3ccccc3c2=O)CC1,1.5%,11.1%
Cn1ccnc1CN1CCC2(CC1)CC(Oc1cccnc1)C2,0.874%,-18.2%
Cc1nc([C@@H]2C[C@@H]3CCN(C(=O)Cc4ccsc4)C[C@H]3O2)no1,-2.49%,2.89%
O=C(c1cnc(C2CC2)s1)N1CCCCC1Cn1cccn1 (stereo not given),-8.43%,-18.5%

SMILES,Percent Effect [1],Percent Effect [2]
Cc1noc(C(C)C)c1C(=O)NCc1cccc(N(C)C)c1,-3.25%,13.2%
O=C(C1CCS(=O)(=O)C1)N1CCN(c2cnccn2)CC1 (stereo not given),0.204%,25.5%
Cc1cc(CN2CCN(c3nn4cc(C)nc4s3)CC2)on1,-0.8%,-27.6%
Cc1ccc(C(=O)N2C[C@@H]3OCCN(CCN4CCCC4)[C@@H]3C2)cn1,-1.02%,3.78%
O=C(NCc1nnc2n1CCCC2)N(Cc1ccccc1F)C1CC1,-1.44%,7.01%
COc1ccc2c(c1)OCC(CNC(=O)c1ccc(=O)n(C)c1)C2 (stereo not given),-0.474%,0.424%
O=C(c1ccc(Cl)cc1)N1CCCn2nnc(Cn3cccn3)c2C1,-1.14%,-4.47%
N#Cc1ccc(OCCN2CCc3c(ncn3C3CC3)C2)cc1,1.24%,-40.3%
O=C(C1CCCC1)N1CCC2(CC1)COCCN2CC1CC1,-3.37%,0.147%
COc1ccc(C(=O)N2CCCCC2c2nc(C)cs2)nn1 (stereo not given),-4.46%,-31.3%
CC(C)c1n[nH]c(C2CN(C(=O)CCn3ccccc3=O)CCO2)n1 (stereo not given),-1.85%,10.2%
CC(C)C(NC(=O)N1CCN(c2ccc(Cl)cc2)CC1)C(=O)NC1CC1 (stereo not given),-3.72%,7.46%
CSc1cc2c(cc1NC(=O)NCC(C)(C)C(N)=O)OCCO2,0.408%,-1.68%
Cc1noc(C)c1-c1cccc(CC2CCN(C(=O)c3cc[nH]n3)C2)n1 (stereo not given),-1.22%,4.37%
CCOc1cc(C)nc(N2CCN(C(=O)c3ccnn3C)CC2)n1,-2.8%,2.54%
CN(Cc1cn2ccccc2n1)C1CCCN(c2cccnn2)C1 (stereo not given),3.45%,-72.8%
O=S(=O)(Cc1ccccc1)NCc1ccco1,-3.04%,4.92%
Cc1cccc(NC2CCN(C(=O)Nc3cc(C)on3)CC2)n1,-5.71%,-63.5%
COc1ccccc1Oc1ncccc1CNC(=O)[C@@H](C)NC(C)=O,0.362%,-19.5%
CCn1cc(CN2C[C@@H]3CCCN3C[C@@H]2CCSC)c(C)n1,-0.662%,5.06%
CC(Cn1cccn1)NC(=O)Nc1nccs1 (stereo not given),-0.364%,2.8%
CNC(=O)N1C[C@H]2CC[C@@]3(N=C(c4ccccc4)NC3=O)[C@H]2C1,4.9%,-20.9%
CN1CCN(C(=O)NC2CC2)Cc2cccnc21,8.44%,-32.5%
CN(Cc1ccc2c(c1)OCCO2)C(=O)Cn1cccnc1=O,-2.54%,-20.6%
CCn1cnnc1CNC(=O)c1cc(Cl)ccc1O,3.77%,-19.6%

SMILES,Percent Effect [1],Percent Effect [2]
CCC(=O)N1CCc2[nH]cnc2C12CCN(C(=O)CCS(C)(=O)=O)CC2,-0.836%,9.19%
Cc1cnn(C2CN(CC(=O)Nc3cccnc3)C2)c1,3.91%,11%
COc1ccc(OCCN(C)C(=O)NC(C)c2nncn2C)cc1 (stereo not given),-1.96%,-14.8%
NC(=O)COc1cccc(C(=O)Nc2cnc3n2CCCC3)c1,-0.557%,-2.86%
Cc1cnn(CC2CCCN2C(=O)c2cnc3n[nH]c(C)c3c2)c1 (stereo not given),-3.6%,-40.6%
O=C(NCC(=O)N1CCCCC1)c1ccc(Cl)cc1I,0.257%,1.85%
Cn1ccnc1CN1CCN(CC(O)c2ccco2)CC1 (stereo not given),4.07%,20%
Cc1ncsc1C(=O)NCc1cccs1,-1.72%,1.3%
Cc1noc(C2CCN(C(=O)c3ccc(NC4CC4)nc3)CC2)n1,1.21%,-7.73%
CCn1c(CN2CCC(O)(C(=O)OC)CC2)nc2c(F)cccc21,-3.57%,-24.9%
Cc1nc(CN2CCn3cc(CNC(=O)C4CCC4)nc3C2)cs1,11%,-50.1%
Cc1noc([C@H]2C[C@@H]3CCN(CC4CC4)C[C@H]3O2)n1,6.95%,-8.04%
O=C([C@H]1COC[C@H]2CN(C3CCCC3)C[C@H]21)N1CCCCO1,5.94%,-2.98%
Cc1nnc(CN2CCN(CC(O)c3cccc(F)c3)CC2)n1C (stereo not given),-0.288%,18.7%
Cc1nc[nH]c1CN1CCN(C(=O)c2cccs2)[C@H]2CS(=O)(=O)C[C@H]21,-4.62%,10%
CN1CCC(NC(=O)NCc2csc(Br)c2)CC1,6.12%,6.77%
CCn1ccnc1CN1CCN(CCOc2cccc(C#N)c2)CC1,-0.322%,-9.38%
Cn1cnnc1C1CCCN(C(=O)c2ccc3c(c2)OCCCO3)C1 (stereo not given),0%,1.29%
c1nc2c(c(C3CC3)n1)CCN(Cc1ccc3c(c1)OCO3)CC2,-2.19%,-20.6%
CC(C)n1ccnc1CN1CCCN(C(=O)COC2CCCC2)CC1,-1.67%,-3.07%
COc1cccc(N2CCN(CC(O)c3cc(C)sc3C)CC2)c1 (stereo not given),0.432%,6.38%
CCCNC(=O)c1sc(Nc2ccc(Cl)cn2)nc1C,-4.04%,-46.7%
CCNC(=O)N1CCCCC1CCNS(C)(=O)=O (stereo not given),-3.62%,4.69%
Cc1cccc(NC(=O)N2CCCn3cnc(CN4CCCC4)c3C2)c1,-3.25%,-16.8%
CC(O)CN1CCN(C(=O)c2ccc(Cn3cccn3)cc2)CC1 (stereo not given),5.51%,14.6%
